Common to all, as to assay: NCI-60 one-dose screen, 48 h (100 = growth as untreated, 0 = no growth, -100 = all killed)
What all share (conditions): 10 µM unless noted

The test system of experiment [1] is NCI-H23 lung.
In experiment [2] the test system is NCI-H226 lung.
The test system of experiment [3] is NCI-H322M lung.
Experiment [4] concerns HOP-62 NSCLC.
Experiment [5] has as its system NCI-H460 lung.
For experiment [6], the system named is NCI-H522 lung.
In experiment [7] the test system is A549/ATCC NSCLC.
Experiment [8] concerns 786-0 renal.
The subject of experiment [9] is COLO 205 colon.

SMILES strings stand for the structures. This is part of a sample that, as a whole, favours compounds with a hit. Of some 83,000 tested, about 20% had one in any assay.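 How to read the values: 0–100, growth inhibition (40 = 60% inhibited); 0, no net growth; -100 to 0, cell death (-40 = 40% of starting cells died; -100 = all dead).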 A number with no mark means an inactive call. Calls of active or inactive are those of the source. Rule for the calls: active = growth percent below 10; inactive = the rest.

`Fc1cc(-c2cnc3nonc3n2)c(Cl)cc1Cl`: the growth in experiment [1] is 94.2%; in [2], 111%; in [3], 94.1%; in [4], 98.3%; in experiment [5] it was 106%; in experiment [6] it was -72.3% (active). The growth is 102% in experiment [7], 79.3% in experiment [8] and 60.2% in experiment [9].
Consider `O=C(Nc1ccc(-n2ccc3c(NC(=O)c4ccccc4)nccc32)cc1)c1ccc(N2CCOCC2)c(C(F)(F)F)c1`, for which the growth in [1] is 37.4%; in experiment [2] it was 43.1%; in [3], 48.6%; in experiment [4], 21.1%; in [5], 3.48% (active); in experiment [6], 29.9%. For the same molecule, the growth in [7] is 6.91% (active); in experiment [8], -26.3% (active); in experiment [9], 16.6%.
In the case of `O=C(CSc1nnc(Cc2ccccc2Nc2c(Cl)cccc2Cl)n1-c1ccccc1)N1N=C(c2ccc3ccccc3c2)CC1c1ccc(Cl)cc1` (centres undefined), the growth in experiment [1] is 96.2%; in [2], 98.8%; in experiment [3] it was 90.7%; in [4], 92.7%; in [5], 106%; in experiment [6], 66.1%. Also, the growth was 96.3% in experiment [7], 95.9% in experiment [8] and 102% in experiment [9].
`COc1ccc([C@H]2c3[nH]c4ccccc4c3C[C@H]3C(=O)N(CCCCCCC(=O)NO)CC(=O)N23)cc1`: the growth in experiment [1] is 34.6%; in [2], 76.9%; in [3], 53.2%; in experiment [4], 42.9%; in [5], 47%; in experiment [6] it was 4.51% (active). Besides, the growth in [7] was 60%; in [8] it was 83.6%; in experiment [9], 22.9%.
For `CC(=O)CC(c1ccc([N+](=O)[O-])cc1)c1c(O)c2ccccc2oc1=O` (centres undefined), the growth in experiment [1] was 106%; in [2], 93.9%; in [3], 98.7%; in experiment [4] it was 102%; in experiment [5], 104%; in experiment [6], 97.3%. The figures for the growth in experiment [7], in [8] and in [9] were 95.7%, 95.4% and 112%, respectively.
On to `COc1cccc(-c2nc3sccn3c2-c2ccnc(NCCN3CCCN(C)S3(=O)=O)n2)c1`, for which the growth in experiment [1] was 104%; in [2], 78.9%; in [3] it was 91.4%; in experiment [4], 111%; in [5] it was 69.5%; in experiment [6], 95.9%. In addition, the figures for the growth in experiment [7], in experiment [8] and in [9] were 91.7%, 73.3% and 45.8%, respectively.
`CC1=CCC2C1CC=C(C)C(CC[C@H]1[C@@](C)(O)CCC3OC(C)(C)[C@H](OC(=O)c4ccccc4)CC[C@@]31C)C2(C)C` (some centres undefined): the growth is 65.2% in experiment [1]; 72.9% in experiment [2]; 96.3% in experiment [3]; 86% in experiment [4]; 97.1% in [5]; 67.8% in experiment [6]. Moreover, the growth is 78.7% in experiment [7], 70.9% in [8] and 112% in [9].
On to `O=C1Nc2ccc(Cl)cc2/C1=C\c1c(-c2ccc(F)cc2)nc2ccccn12`, for which the growth is -20.1% (active) in experiment [1]; -30.8% (active) in experiment [2]; 43.6% in experiment [3]; -10.3% (active) in experiment [4]; 6.88% (active) in experiment [5]; 11.4% in experiment [6]. Also, the growth in [7] is 23.7%; in [8], 24.6%; in experiment [9], 45.7%.
Take `COc1ccc2[nH]cc(C3(c4c[nH]c5ccc(OC)cc45)C(=O)Nc4ccc(F)cc43)c2c1`: the growth is 97% in experiment [1]; 70% in experiment [2]; 98.1% in experiment [3]; 83.3% in [4]; 4.92% (active) in experiment [5]; 78.5% in experiment [6]. Besides, the growth in experiment [7] was 75.3%; in experiment [8], 82.6%; in experiment [9], 72.9%.
On to `Cc1cc(O)ccc1Sc1ccccc1[N+](=O)[O-]`, for which the growth in [1] was 86.2%; in experiment [2] it was 97.2%; in experiment [3], 110%; in [4], 92.2%; in experiment [5] it was 96.4%; in experiment [6], 75.9%. Also, the values for the growth in [7], in experiment [8] and in [9] were 84.9%, 107% and 108%, respectively.
Take `O=C(CCl)Nc1cc(O)c2c(c1)C(=O)c1cccc(O)c1C2=O`: the growth was -45% (active) in experiment [1]; -20.6% (active) in [2]; 59% in [3]; -100% (active) in [4]; -43.5% (active) in experiment [5]; -89% (active) in [6]. The growth was 91% in experiment [7], -71.5% (active) in [8] and -81.5% (active) in experiment [9].
As for `CCN(CC)c1ccc(/C=N/NC(=O)c2ccc(S(C)(=O)=O)cc2)c(O)c1`, the growth in experiment [1] was 32.8%; in experiment [2], 22.6%; in experiment [3] it was 25%; in [4], 12.9%; in experiment [5], 3.28% (active); in [6], 9.91% (active). The growth in [7] was 12.5%; in experiment [8], 15.4%; in experiment [9], 8.62% (active).
With `C[C@@H]1N=C(c2ccc3ccccc3c2)Nc2nc3ccccn3c2C1=O`, the growth is 46.1% in experiment [1]; 64.5% in [2]; 73.2% in experiment [3]; 36.7% in experiment [4]; 15.2% in experiment [5]; 29.4% in experiment [6]. Moreover, the growth in experiment [7] is 39.5%; in [8], 69.3%; in experiment [9], 22.8%.
For `CCN1CCN(Cc2ccc(NC(=O)Nc3ccc(-n4ccc5c(NC(=O)c6ccccc6)nccc54)cc3)cc2C(F)(F)F)CC1`, the growth was -51.5% (active) in experiment [1]; 71.1% in [2]; 80.8% in [3]; -78.4% (active) in experiment [4]; -44.3% (active) in [5]; -87.2% (active) in [6]. The growth in experiment [7] is -62.8% (active); in [8], -84.6% (active); in experiment [9], -87.5% (active).
For the molecule `COc1ccc2nc(-c3ccc(-c4noc(-c5ccc(Cl)cc5)n4)cc3)[nH]c2c1`, the growth in experiment [1] was 63.7%; in experiment [2], 93.4%; in experiment [3], 67.5%; in experiment [4] it was 97.4%; in [5], 79.1%; in experiment [6] it was 88.6%. Also, the values for the growth in experiment [7], in experiment [8] and in experiment [9] were 72.8%, 98.5% and 67.8%, respectively.
Turning to `CSc1ccc(/C=C2\C=C(CC(=O)NCc3ccc(C(=O)c4ccccc4)cc3)c3cc(F)ccc32)cc1`, the growth is -23.2% (active) in experiment [1]; -40.8% (active) in experiment [2]; 39.4% in [3]; -7.82% (active) in experiment [4]; -43.7% (active) in [5]; -38.5% (active) in experiment [6]. In addition, the results for the growth in experiment [7], in experiment [8] and in experiment [9] were -0.932% (active), -25.7% (active) and -75.6% (active), respectively.

(Values after PubChem BioAssay (NCI).)
